Source: PubChem (several laboratories)
Gli-Sufu block = blocks Gli-Sufu signaling in a luciferase reporter; 340,000 tested, 0.74% active; Sufu-KO-LIGHT fibroblasts, Gli luciferase reporter luminescence; inhibition, % at 5 µM;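 active = inhibition above about 55%, limit read from the data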;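 note: 0% = DMSO-treated cells and 100% = wells with medium but no cells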
697 NFkB inh = lowers PMA/ionomycin-induced NF-kB signal in 697 B cells. 697 B-cell NF-kB luciferase reporter, 16 h. inhibition, % at 4 µM. 330,000 tested, 0.33% active; in the data active = inhibition above about 35%
Jurkat NFkB inh = inhibitors of the PMA/ionomycin-induced NF-kB reporter in Jurkat cells | PMA/ionomycin-induced NF-kB luciferase reporter, luminescence | inhibition, % at 4 µM | 330,000 tested, 0.53% active | AID 435003; in the data active = inhibition above about 50%
Beta cell apopt = blocks beta cell apoptosis; protection from apoptosis, % (no concentration beside the values); 300,000 tested, 0.8% active; INS-1E cytokine-induced death, ATP luminescence, 48 h; percent of positive-control rescue, neutral wells zero;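 active = Every replicate reaches about 75%, or at least half do and their mean reaches it too, limit read from the data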;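 note: 0% = cytokine-treated negative control wells and 100% = positive control rescue; higher means more ATP so stronger rescue from cytokine killing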
Mdm2 MdmX PPI = disrupts the human Mdm2-MdmX interaction | O15151+Q00987 | SaOS-2 split-luciferase Mdm2/MdmX complementation, luminescence | inhibition, % at 8 µM | 330,000 tested, 3% active | AID 485346;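 active = inhibition of at least 50% at 8 µM in the primary screen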
Target sequence (O15151 whole entry, looked up): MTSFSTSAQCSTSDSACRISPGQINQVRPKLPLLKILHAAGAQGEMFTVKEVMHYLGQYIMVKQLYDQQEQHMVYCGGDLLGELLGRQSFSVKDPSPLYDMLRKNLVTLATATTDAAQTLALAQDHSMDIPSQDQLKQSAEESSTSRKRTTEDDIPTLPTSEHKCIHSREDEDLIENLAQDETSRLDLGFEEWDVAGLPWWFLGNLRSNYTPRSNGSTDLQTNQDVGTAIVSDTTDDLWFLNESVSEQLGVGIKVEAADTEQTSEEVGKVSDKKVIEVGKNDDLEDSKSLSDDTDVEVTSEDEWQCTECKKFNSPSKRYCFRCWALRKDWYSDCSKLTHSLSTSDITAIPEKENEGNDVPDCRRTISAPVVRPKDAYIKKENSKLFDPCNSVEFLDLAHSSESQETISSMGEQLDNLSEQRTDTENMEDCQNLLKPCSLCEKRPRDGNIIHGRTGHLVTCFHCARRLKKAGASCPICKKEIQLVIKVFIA
Target sequence (Q00987 whole entry, looked up): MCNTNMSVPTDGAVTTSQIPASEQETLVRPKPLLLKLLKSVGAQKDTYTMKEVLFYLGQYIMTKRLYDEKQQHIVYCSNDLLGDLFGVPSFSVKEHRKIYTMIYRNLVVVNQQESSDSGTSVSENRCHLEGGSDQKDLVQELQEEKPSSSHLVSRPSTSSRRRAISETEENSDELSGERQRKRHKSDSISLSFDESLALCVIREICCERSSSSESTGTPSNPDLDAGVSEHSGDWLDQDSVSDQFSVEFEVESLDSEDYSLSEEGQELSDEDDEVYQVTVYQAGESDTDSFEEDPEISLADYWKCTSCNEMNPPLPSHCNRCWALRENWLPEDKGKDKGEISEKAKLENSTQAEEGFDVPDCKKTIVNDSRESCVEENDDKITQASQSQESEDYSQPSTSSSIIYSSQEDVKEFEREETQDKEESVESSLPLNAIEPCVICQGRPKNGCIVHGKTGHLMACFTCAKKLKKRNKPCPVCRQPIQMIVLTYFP
Mdm2 MdmX conf = confirmation of human Mdm2/MdmX interaction inhibitors; shares compounds with Mdm2 MdmX PPI; Mdm2-MdmX binding, luminescent assay; inhibition, % at 8 µM; 10,000 tested, 55% active; AID 489028; in the data active = inhibition above about 40%
FLuc counter = full-length luciferase inhibition in Mdm2/MdmX counter-screen; shares compounds with Mdm2 MdmX PPI; SaOS-2 full-length luciferase counterscreen, luminescence; inhibition, % at 8 µM; 6,200 tested, 77% active;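 active = mean inhibition at 8 µM reaching about 37%, which flags the compound as non-specific, limit read from the data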;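 note: p53-null SaOS-2 cells with luciferase driven by a doxycycline-inducible promoter; compound on cells about two nights before reading with doxycycline added after day one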
Starred values were filed as active, the others as inactive; · = no result shown. In the library only some 4% were active in any assay of this set; here they are far more common.

SMILES	Gli-Sufu block	697 NFkB inh	Jurkat NFkB inh	Beta cell apopt	Mdm2 MdmX PPI	Mdm2 MdmX conf	FLuc counter
CCCNC(=O)Nc1nc2ccccc2s1	-76	-120	-109	-6	-97	·	·
c1ccc(Nc2nc(N3CCCCC3)nc(N3CCNCC3)n2)cc1	14	-8	3	5	62*	30	·
O=C(N/N=C/c1cccc(O)c1)c1ccc(COc2cccc3cccnc23)cc1	-10	14	3	6	54*	23	·
Cc1ccc(N2CN(CCc3ccccc3)CNC2=S)cc1	-5	-26	-1	0	6	·	·
O=S(=O)(Cc1ccccc1)c1cnc2ccccc2n1	24	11	8	-15	59*	14	·
O=C(/C=C/c1ccc([N+](=O)[O-])cc1)Nc1cccnc1	-81	23	-68	0	-58	·	·
O=C(N/N=C/c1sc(N2CCOCC2)nc1-c1ccccc1)c1cccc(S(=O)(=O)N2CCCC2)c1	-4	15	40	107*	79*	72*	41*
O=C(NNC(=O)c1ccccn1)c1ccc(OC(F)F)cc1	-43	-48	-15	67	35	·	·
C/C(=N/NC(=O)c1sc(=S)n(C)c1C)c1ccccc1	-10	6	7	-5	53*	5	·
COc1ccc(/C=C/C(=O)NC(=S)NNC(=O)c2cccnc2)cc1	-2	-17	0	7	-14	·	·
CCCc1nc(SCC(=O)N2c3ccccc3CC2C)c2c(C)c(C)sc2n1 (centres undefined)	18	-58	6	2	66*	26	·
Cc1cc(NO)c(C(C)C)cc1N=O	7	-2	3	0	60*	36	·
O=C(CCl)Nc1cccc(S(=O)(=O)NC2=NCCCCC2)c1	17	-12	9	-18	62*	69*	36
O=C(Oc1c(-c2ccccc2)c(=O)n2c3c(cccc13)CC2)c1ccco1	-3	19	21	-4	54*	12	·
CCS(=O)(=O)N1Cc2ccccc2CC1C(=O)Nc1nc2ccccc2s1 (centres undefined)	25	-215	-136	-1	59*	70*	162*
COc1ccc(CNCC(O)(c2ccccc2)c2ccc(Cl)cc2)cc1 (centres undefined)	6	-40	-12	8	50*	4	·
COc1ccc(CNCCC(c2ccc(OC(C)C)cc2)c2ccccc2OC)cc1OC (centres undefined)	35	-22	12	18	56*	40*	66*
O=[N+]([O-])c1ccc2nc(-c3ccc(OC(F)F)cc3)cn2c1	-83	-100	-51	4	-172	·	·
c1ccc(-c2nnc(-c3ccccc3)nn2)cc1	-71	-157	-106	-5	-191	·	·
Cc1ccc(C(C)C)c(OCC(=O)N/N=C2\CC(=O)CC(C)(C)C2)c1	-20	17	5	-4	29	·	·
O=C(NCC(=O)N1CCN(S(=O)(=O)c2cccs2)CC1)c1ccc(Cl)cc1	5	21	-2	1	6	·	·
CC(C)NC(=O)CSc1nnc(-c2ccc(F)cc2)c2ccccc12	3	-6	5	-4	9	·	·
C[C@]12CC[C@H](O)CC1=CCC1C2CC[C@@]2(C)C1CC[C@@H]2NC(=O)[C@@H](N)Cc1ccccc1 (some centres undefined)	11	-19	9	-1	68*	23	·
Cc1ccc(N(C(=O)c2csnn2)C(C(=O)NC2CCCCC2)c2cccnc2)c(C)c1 (centres undefined)	6	9	4	-2	24	·	·
CN=C1c2c(-c3ccccc3)c3cc(OC)ccc3n2CCN1C	23	-12	0	-4	51*	21	·
SMILES	Gli-Sufu block	697 NFkB inh	Jurkat NFkB inh	Beta cell apopt	Mdm2 MdmX PPI	Mdm2 MdmX conf	FLuc counter
CCCCCCc1cc2cc(C(=O)Nc3ccccc3OC)c(=O)oc2cc1O	12	13	2	19	95*	9	·
COc1ccc(C(C)C)cc1S(=O)(=O)N1CCC(C(=O)NCC2CCCO2)CC1 (centres undefined)	-5	20	6	4	15	·	·
Cc1ccc(C(=O)O/N=C(\N)c2ccc(Br)cc2)cc1	-98	-93	-40	0	98*	29	·
COc1ccc(CNC(=O)C(c2ccncc2)N(C(=O)Cc2cccs2)c2ccccc2)cc1 (centres undefined)	1	·	·	·	·	·	·
COc1ccc(NC(=O)CN(C)C(=O)CN2C(=O)NC3(CCCC3)C2=O)cc1	6	1	9	3	24	·	·
Cc1ccccc1-c1nc(C(=O)NCC2CCCO2)cc2c1[nH]c1ccccc12 (centres undefined)	13	15	4	35	57*	28	·
COc1ccc(CN(C2CC2)S(=O)(=O)c2ccccc2Br)cc1	2	13	·	·	51*	0	·
O=C(CSc1nc(-c2ccco2)cc(C(F)(F)F)n1)Nc1ccc2c(c1)OCO2	3	-46	45	-3	62*	65*	44*
CN(C)c1ccc(N=Nc2nc3ccccc3n2C)cc1	-93	-113	-75	62	60*	49*	46*
Clc1ccc(-c2csc3ncnc(NCCN4CCOCC4)c23)cc1	4	-78	-16	0	45	·	·
CC1Cc2ccccc2N1c1ncnc2nc[nH]c12 (centres undefined)	-10	-1	-13	2	53*	49*	75*
Cc1ccc(CNCC(O)(c2ccccc2)c2ccc(Cl)cc2)cc1 (centres undefined)	26	·	·	·	·	·	·
Cc1cc(SCC(=O)N/N=C/c2ccccc2C(=O)O)c(C)cc1Br	-26	-13	-1	1	-8	·	·
COc1cc2c(cc1NC(=S)Nc1cccc(C(F)(F)F)c1)oc1ccccc12	10	5	-5	10	29	·	·
Cc1csc(NC(=O)c2ccc(OCC3CCCO3)cc2)n1 (centres undefined)	-68	29	-80	-3	-127	·	·
CCC(=O)N1N=C(c2cccs2)CC1c1ccc(OC)cc1 (centres undefined)	4	-29	-9	-9	-12	·	·
